The source of these data is PubChem BioAssay (Tox21).

A short description of experiment [1]: qHTS assay for small molecules that induce genotoxicity in human embryonic kidney cells expressing luciferase-tagged ATAD5 (AID 651632). Further: nearly all actives have a fitted effect of over 15% in size. Summed up: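 Increased luciferase signal from ATAD5-tagged reporter cells indicates DNA-damage-driven ATAD5 induction. HEK293T cells are treated for 16 hr at 37C before detection with Amplite.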
The nature of experiment [2]: qHTS assay for small molecule agonists of the p53 signaling pathway - cell viability (AID 651633; calls by dose curve; further: nearly all actives have a fitted effect of over 30% in size; further: potency means the concentration at half of the fitted maximal effect). The gist of the method: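 Viability counter-read: CellTiter-Glo luminescence (30 min, room temperature) in the same p53RE-bla plates. These plates had been exposed to compounds for 16 h at 37 C.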
On the technique in general: qHTS replaces the single test concentration by a dilution series.

Experiment [3] is described as follows: qHTS assay for small molecules that induce genotoxicity in human embryonic kidney cells expressing luciferase-tagged ATAD5 - cell viability (AID 651634; calls by dose curve; further: nearly all actives have a fitted effect of over 25% in size; further: potency means the concentration at half of the fitted maximal effect). The gist of the method:
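Cytotoxicity counterscreen in HEK293T cells bearing an ATAD5-luciferase reporter: live-cell protease activity measured by CellTiter-Fluor fluorescence after 15.5 hr compound exposure.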

Experiment [4] in a line: qHTS assay to test for compound auto fluorescence at 590 nm (red) in HepG2 cells (AID 720674). Summed up:
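We screened compounds on adherent HepG2 cells, incubating them for an hour at 37 C in 5% CO2 before reading emission at 590 nm under 540 nm excitation; values reflect equivalence to Rose Bengal sodium fluorescence.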

The nature of experiment [5]: qHTS assay to test for compound auto fluorescence at 535 nm (green) in HepG2 cells (AID 720675).
Experiment [6] in a line: qHTS assay to test for compound auto fluorescence at 460 nm (blue) in HEK293 cells (AID 720678). The gist of the method:
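HEK293 cells (2,000 per well, medium with 10% dialyzed FBS) attached for 4-5 hr at 37C, then received compound and stood overnight at 37C, 5% CO2. Blue fluorescence was read at Ex/Em 405/460 nm and expressed relative to triamterene.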

The nature of experiment [7]: qHTS assay to test for compound auto fluorescence at 590 nm (red) in HEK293 cells (AID 720679). The gist of the method:
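HEK293 cells (2,000/well, medium with 10% dialyzed FBS) attached for 4-5 hr at 37C, received 23 nL compound and were incubated overnight at 37C, 5% CO2. Red fluorescence was then read at 540/590nm Ex/Em, referenced to Rose Bengal sodium.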

Experiment [8] in a line: qHTS assay for small molecule disruptors of the mitochondrial membrane potential - cell viability (AID 720634; calls by dose curve; further: nearly all actives have a fitted effect of over 20% in size; further: potency means the concentration at half of the fitted maximal effect). Summed up: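 After overnight attachment at 37 C, HepG2 cells received compound or DMSO vehicle for 1 hr. Viability is then taken from ATP-driven luminescence following a 30 min room-temperature CellTiter-Glo step.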
Experiment [9] in a line: qHTS assay for small molecule disruptors of the mitochondrial membrane potential (AID 720635). Further: potency means the concentration at half of the fitted maximal effect. Summed up:
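Mitochondrial membrane potential tracked with Mito-MPS dye, red aggregates (ex 540/em 590 nm) against green monomers (ex 490/em 535 nm). Compound treatment 1 hr at 37C, dye 30 min in HepG2.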

Several values for one entry are separate records, joined by “and”; a condition that tells them apart may be missing. Equal values may be shown once. Records with an inconclusive call do not appear. Activity calls are given as the source filed them. Unless noted, the call rests on the fitted dose curve; in most records, active means well fitted curve in the direction sought with a large enough effect in the repeat runs; inconclusive means weak or mixed curves; inactive means no such curve, though single readings can be large; an effect the other way counts as inactive or inconclusive.

As for `CCCCOCN(C(=O)CCl)c1c(CC)cccc1CC`, the Potency entry in experiment [1], in [2], in [3] and in [6] was “inactive” each time. Besides, the result in [4], in experiment [5] and in experiment [7] was inactive.
As to `O=c1[nH]c2ccccc2n1C1CCN(CCCC(c2ccc(F)cc2)c2ccc(F)cc2)CC1`, the Potency entry in experiment [1] and in [6] was “inactive” each time. The Potency was 23.7 µM (active) and 61.1 µM (active) in [2]; 29.8 µM (active) and 54.5 µM (active) in experiment [3]. For the same compound, the result in experiment [4], in experiment [5] and in experiment [7] was inactive.
Turning to `CC(C)CC(C)Nc1ccc(Nc2ccccc2)cc1` (stereo not drawn), the Potency entry in experiment [1] and in [6] was “inactive” each time. The Potency is 53.5 µM (active) in [2], 23.9 µM (active) in experiment [8] and 13.4 µM (active) in experiment [9]. Further, the call in experiment [4], in experiment [5] and in [7] was inactive.
As to `Clc1ccc(CO/N=C(\Cn2ccnc2)c2ccc(Cl)cc2Cl)c(Cl)c1`, the Potency entry in experiment [1], in [8] and in experiment [6] was “inactive” in each case. Moreover, the Potency in experiment [2] is 26.6 µM (active). The result in [4], in experiment [5] and in experiment [7] was inactive.
`Oc1ccc(C2(c3ccc(O)cc3)CCCCC2)cc1`: the Potency result in [1], in experiment [3], in [8] and in experiment [6] was “inactive” each time. Besides, in [9], the Potency is 16.3 µM (active). Moreover, the compound was classed as inactive in experiment [4], in experiment [5] and in experiment [7].
In the case of `COc1ccc(N)cc1N`, the Potency result in experiment [1] and in experiment [6] was “inactive” each time. Moreover, the Potency in [2] was 22.4 µM (active) and 33 µM (active); in experiment [8] it was 63.1 µM (active) and 29.4 µM (active); in experiment [9], 1.78 µM (active) and 4.15 µM (active). Further, the call in [4], in experiment [5] and in experiment [7] was inactive.
Take `CCCN(CCC)c1c([N+](=O)[O-])cc(S(N)(=O)=O)cc1[N+](=O)[O-]`: the Potency entry in [1] and in experiment [6] was “inactive” throughout. Also, the Potency was 54.5 µM (active) in [3], 32.7 µM (active) in experiment [8] and 3.67 µM (active) in experiment [9]. Moreover, the outcome in experiment [4], in [5] and in experiment [7] was inactive.
On to `C[C@]12Cc3nonc3C[C@@H]1CC[C@@H]1[C@@H]2CC[C@@]2(C)[C@H]1CC[C@]2(C)O`, for which the Potency result in experiment [1] and in [6] was “inactive” in each case. The Potency in [2] was 29.8 µM (active). For the same compound, the outcome in experiment [4], in experiment [5] and in experiment [7] was inactive.
Take `CCOCn1c(-c2ccc(Cl)cc2)c(C#N)c(Br)c1C(F)(F)F`: the Potency result in experiment [1] and in experiment [6] was “inactive” in each case. Also, the results for the Potency in [2] and in experiment [9] were 30.6 µM (active) and 0.0486 µM (active), respectively. For the same compound, the call in experiment [4], in experiment [5] and in experiment [7] was inactive.
For `Cc1cc(SCc2sc(-c3ccc(C(F)(F)F)c(F)c3)nc2C)ccc1OCC(=O)O`, the Potency entry in [1] and in [6] was “inactive” each time. In experiment [2], the Potency is 48.6 µM (active). Besides, the outcome in experiment [4], in [5] and in experiment [7] was inactive.
Regarding `CC(=O)Nc1ccc2c(c1)Cc1ccccc1-2`, the Potency result in experiment [2], in experiment [3], in experiment [8] and in [6] was “inactive” in each case. Further, in experiment [9], the Potency was 31.1 µM (active). Also, the result in experiment [4], in experiment [5] and in experiment [7] was inactive.
Turning to `O=c1[nH]c2ccccc2n1CCCN1CCC(n2c(=O)[nH]c3cc(Cl)ccc32)CC1`, the Potency entry in experiment [2], in experiment [8], in [9] and in experiment [6] was “inactive” throughout. Also, the outcome in experiment [4], in experiment [5] and in [7] was inactive.
Turning to `CCOP(=S)(OCC)OC(Cl)C(Cl)(Cl)Cl` (stereo not drawn), the Potency result in [1], in experiment [3] and in experiment [6] was “inactive” each time. Moreover, in experiment [9], the Potency is 61.1 µM (active). The result in experiment [4], in [5] and in experiment [7] was inactive.
Turning to `CC(=O)[O-].CC(=O)[O-].O.O.[Cd+2]`, in [3], the Potency was 0.214 µM (active). The call in [4], in [5] and in [7] was inactive. For the same compound, the Potency result in experiment [6] is “inactive”.
Consider `CN(C)c1ccc(N=Nc2ccccc2)cc1`, for which the Potency result in experiment [2] and in experiment [6] was “inactive” in each case. The figures for the Potency in experiment [3] and in experiment [8] were 68.7 µM (active) and 48.6 µM (active), respectively. Also, the outcome in [4], in experiment [5] and in experiment [7] was inactive.
Take `CN(C)C(=S)S`: the Potency result in experiment [2], in experiment [3], in experiment [8], in experiment [9] and in [6] was “inactive” in each case. For the same compound, the compound was called inactive in experiment [4], in [5] and in experiment [7].
Consider `CC1(C)C(/C=C(\Cl)C(F)(F)F)C1C(=O)OC(C#N)c1cccc(Oc2ccccc2)c1` (stereo not drawn), for which the Potency result in [1], in [3] and in [6] was “inactive” in each case. In experiment [9], the Potency is 34.9 µM (active). For the same compound, the compound was classed as inactive in [4], in [5] and in [7].
In the case of `Oc1ccc(C(=C(Cl)Cl)c2ccc(O)cc2)cc1`, the Potency entry in experiment [1], in experiment [3] and in [6] was “inactive” each time. Moreover, the Potency in [9] is 17.2 µM (active). The result in [4], in experiment [5] and in experiment [7] was inactive.
On to `[Cd+2].[Cl-].[Cl-]`, for which the Potency in experiment [3] was 1.95 µM (active) and 1.22 µM (active). The result in [4], in experiment [5] and in experiment [7] was inactive. The Potency entry in experiment [6] was “inactive”.
Take `C[C@@H]1CC[C@@]2(OC1)O[C@H]1[C@@H](O)[C@H]3[C@@H]4CC[C@H]5C[C@@H](O[C@@H]6O[C@H](CO)[C@H](O[C@@H]7O[C@H](CO)[C@@H](O)[C@H](O[C@@H]8OC[C@@H](O)[C@H](O)[C@H]8O)[C@H]7O[C@@H]7O[C@H](CO)[C@@H](O)[C@H](O[C@@H]8O[C@H](CO)[C@@H](O)[C@H](O)[C@H]8O)[C@H]7O)[C@H](O)[C@H]6O)[C@H](O)C[C@]5(C)[C@H]4CC[C@]3(C)[C@H]1[C@@H]2C`: the Potency in [2] was 23 µM (active); in [3], 64.9 µM (active); in experiment [8], 18.3 µM (active); in experiment [9], 4.59 µM (active). Moreover, the compound was classed as inactive in [4], in experiment [5] and in experiment [7]. Besides, the Potency entry in experiment [6] is “inactive”.
For `Nc1ccccc1C(=O)OC/C=C/c1ccccc1`, the Potency entry in [1], in [3] and in [6] was “inactive” throughout. In experiment [9], the Potency is 19.4 µM (active). Moreover, the outcome in experiment [4], in [5] and in experiment [7] was inactive.
